Assay outcomes deposited in PubChem BioAssay by National Center for Advancing Translational Sciences (NCATS).
This is a sample that favours compounds with a hit; in the whole collection about 17% have one here.
DT40 TDP1 CPT: qHTS for Inhibitors of human tyrosyl-DNA phosphodiesterase 1 (TDP1): qHTS in cells in presence of CPT | chicken DT40 Tdp1-/-;hTDP1 cells + 20 nM CPT, ATP luminescence, 48 h | Potency, µM (top dose mostly 46.2 µM), inactives show at the top dose activity change, negative = growth inhibition, actives largely listed as inhibitors | 12% of 420,000 active; note: % is set by controls: 0 for no effect and ±100 for the full control effect; nearly all actives have a fitted effect of over 55% in size
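Chicken DT40 Tdp1-/- cells stably complemented with human TDP1 were seeded at 400 cells/well in medium containing 20 nM camptothecin, exposed to pin-transferred compounds, and grown at 37 °C for at least 48 hr. Viability was read as ATP luminescence.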
ATXN2 expr inh: Primary qHTS for Inhibitors of ATXN expression; AID 1745845, 2022; 0.72% of 360,000 active; HEK-293 ATXN2-luciferase reporter, luminescence, 24 h; Potency, µM (series often up to 57 µM), without a hit: at the top dose activity change, negative = inhibition, hits mostly inhibitors; note: % is set by controls: 0 for no effect and ±100 for the full control effect; nearly all actives have a fitted effect of over 55% in size
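ATXN2-luciferase reporter cells (luciferase flanked by upstream and downstream ATXN2 gene portions) were treated 24 h at 37 °C with compounds at up to 57 uM. SteadyGlo luminescence gave expression; GF-AFC fluorescence gave viability.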
HepG2 viability: qHTS for Inhibitors of TGF-b: Cytotox Counterscreen | HepG2 CAGA-GFP viability, ATP luminescence, 18 h | Potency, µM (top dose mostly 46.1 µM), for the others: at the highest dose activity change, negative = cytotoxicity, most hits filed as cytotoxic | 0.76% of 410,000 active | AID 588856, 2011
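CellTiter-Glo luminescence gave cytotoxicity after 18 hours at 37 degrees C. The cells were HepG2 CAGA-GFP in 1% FBS DMEM, stimulated with 500 pg/mL TGF-beta after compound addition. %Activity was normalised to no-cell wells (complete cell-killing) and DMSO (no toxicity), and curves were fitted and classified.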
TGFb inhibitor: qHTS for Inhibitors of TGF-b. HepG2 CAGA-GFP TGF-b/SMAD3 reporter, GFP fluorescence, 18 h; TGF-beta stimulated, 500 pg/mL final. Potency, µM (highest dose often 46.1 µM), inactives show at the highest dose activity, negative = inhibition, hits mostly inhibitors. 1.2% of 410,000 active; note: % is set by controls: 0 for no effect and ±100 for the full control effect; nearly all actives have a fitted effect of over 65% in size
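HEPG2 CAGA-GFP cells (1000/well, DMEM with 1% FBS) were pre-incubated 2 h at 37 degrees C, given compound by pin tool, then stimulated with TGF-beta at 500 pg/mL final for 18 h before per-cell GFP fluorescence imaging.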
TDP1 cell noCPT: qHTS for Inhibitors of human tyrosyl-DNA phosphodiesterase 1 (TDP1): qHTS in cells in absence of CPT; DT40 Tdp1-/- hTDP1 cells, no CPT, ATP luminescence, 48 h; Potency, µM (top dose mostly 46.2 µM), without a hit: at the highest dose activity change, negative = growth inhibition, hits mostly inhibitors; 15% of 420,000 active; note: % is set by controls: 0 for no effect and ±100 for the full control effect; nearly all actives have a fitted effect of over 55% in size
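DT40 Tdp1-/-;hTDP1 cells, no CPT (DMSO vehicle only), 400 cells/well; compounds pin-transferred; ≥48 hr, 37 °C; CellTiter-Glo 30 min RT dark, luminescence read.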
S2 tox: Viability Counterscreen for Primary qHTS for Inhibitors of ATXN expression. S2 cells (HEK-293 line with an ATXN2-luciferase reporter) viability, CellTiter-Fluor protease fluorescence, 24 h. Potency, µM (series often up to 56.7 µM), actives largely listed as cytotoxic. 0.49% of 400,000 active. AID 651635, 2014; note: nearly all actives have a fitted effect of over 40% in size
Starred values were filed as active, the others as inactive; i = inactive; u = inconclusive; x = no result shown; [ ] = remark or other dose. Calls come from the whole dose curve; as a rule, active = well fitted curve in the direction sought with a large enough effect; inconclusive = small, poorly fitted or top-dose-only effect, or another doubt; inactive = no such curve, though single readings can be large; an effect the other way counts as inactive or inconclusive. Potency is the fitted concentration of half-maximal effect.

SMILES | DT40 TDP1 CPT | ATXN2 expr inh | HepG2 viability | TGFb inhibitor | TDP1 cell noCPT | S2 tox
COc1ccc(N(CC(C)C)S(=O)(=O)c2nnc(NC(=O)c3cccs3)s2)cc1 | u | x | -1% | 0% | 21µM* | x
CC(C)[C@H](NC(=O)N1CC(=O)Nc2ccccc21)C(=O)N1CCC[C@@H]1C(=O)O | -7% | 6% | -1% | 11% | -4% | i
O=C(C1CCCO1)N1CCN(c2c3c(nc4cc(-c5ccc(F)cc5)nn24)CCC3)CC1 (centres undefined) | u | 2% | -36% | -30% | 16µM* | i
CC[C@H](C)/C=C(C)/C=C/C1=CC2=CC(=O)[C@]3(C)OC(=O)[C@@H](C(C)=O)[C@@H]3C2=CO1 | 2.1µM* | -21% | -11% | -27% | -76% | x
COc1ccc(C2=C(C)C(=NCc3ccc(OC(C)C)cc3)NS2(=O)=O)cc1 | u | 13% | -9% | -10% | u | i
O=C(Nc1nnc(-c2ccco2)o1)c1ccc(S(=O)(=O)N2CCCCC2)cc1 | 21µM* | x | -31% | -3% | 13µM* | i
CS(=O)(=O)c1ccc(-c2cccc3c2OC(CNC(=O)c2cc(C4CC4)[nH]n2)C3)cc1 (centres undefined) | -9%[9.04 µM] | x | x | x | u | i
CN(Cc1cn(Cc2ccc(Cl)cc2)nn1)C1CN(Cc2cn(Cc3ccc(Cl)cc3)nn2)S(=O)(=O)C1 (centres undefined) | 18µM* | -24% | x | x | 13µM* | i
Cc1ccc2oc3c(c(=O)c2c1)C(c1ccc(F)cc1)N(Cc1ccc2c(c1)OCO2)C3=O (centres undefined) | 4% | 6% | 0% | -10% | -2% | i
O=C1CCCCC1(O)Cc1ccc2c(c1)OCO2 (centres undefined) | 14% | 1% | -5% | -5% | 6% | i
CCC(c1nnnn1CCOC)N1CCN(c2cccc(C(F)(F)F)c2)CC1 (centres undefined) | u | -12% | -2% | 1% | u | i
Cc1ccc(Cl)cc1NC(=O)Cn1c(=O)cc(C)c2c(C)nn(C)c21 | 12µM* | -17% | 6% | -1% | u | i
Cc1cc(CNC(=O)c2ccc3nc(Cc4ccccc4F)oc3c2)nn1C | u | 57% | 0% | -11% | u | i
OC1CCN(c2cc(-c3ccccc3)nc3cc(-c4ccc(F)cc4)nn23)CC1 | 15% | -2% | -19% | -4% | u | i
CC(=O)Nc1ccc(S(=O)(=O)NCCC(=O)N2CCN(C(c3ccccc3)c3ccccc3)CC2)cc1 | u | 3% | -29% | -10% | 16µM* | i
CCOC(=O)c1ccccc1NC(=O)Cn1c(=O)n(CCC(=O)N2CCc3ccccc3C2)c(=O)c2ccccc21 | 21µM* | -22% | -16% | u | 8.2µM* | u
COc1ccc(-c2nc(N)ncc2-c2ccccc2OC)c(O)c1 | u | -9% | -24% | -24% | -23% | i
O=C1CCCCC1C(=O)c1cn(-c2ccc(Cl)c(Cl)c2)nn1 (centres undefined) | 2% | 25% | 2% | 22% | -20% | i
CC(C)c1cnc2c(c1SCC(=O)NC(C)(C)C)c(=O)n(C)c(=O)n2C | 4% | x | 2% | 0% | -18% | x
COCc1cn(CC(=O)c2sc(NC(=O)C(C)(C)C)nc2C)nn1 | 3% | 13% | x | x | 4% | i
CCOC(=O)C1CCN(C(=O)c2ccc3c(=O)n4nc(Nc5ccccc5OC)sc4nc3c2)CC1 | 26µM* | x | -12% | -4% | 21µM* | i
CCOc1ccccc1NC(=O)CSc1ncnc2c1oc1ccccc12 | 29µM* | -19% | 3% | 1% | u | i
COc1cc(C(c2sc3nc(C)nn3c2O)N2CCc3ccccc3C2)cc(OC)c1OC (centres undefined) | 23µM* | 0% | -10% | -10% | 10µM* | i
CCOC(=O)[C@]12CCC=C1N(Cc1ccc3c(c1)OCO3)C(=O)[C@H](CC(=O)NCc1ccc(C)o1)C2 | u | 2% | x | x | 23µM* | i
COc1ccc(Cc2nc3ccc(C(=O)N4CCC(C(N)=O)CC4)cc3o2)cc1 | 1% | x | -16% | 0% | 17% | i
SMILES | DT40 TDP1 CPT | ATXN2 expr inh | HepG2 viability | TGFb inhibitor | TDP1 cell noCPT | S2 tox
CC1CCN(C(=O)C2CCN(S(=O)(=O)c3cccc4nsnc34)CC2)CC1 | -13% | x | 2% | 1% | -20% | i
O=C(NCc1ccccc1Cl)c1ccc2c(c1)N(Cc1ccccc1)C(=O)CS2 | 23µM* | x | -14% | u | u | x
Cc1ccc(Nc2c(-c3ccc(N(C)C)cc3)nc3ncccn23)cc1 | u | 26% | 16% | 18% | u | i
O=C(Nc1cccc(F)c1)N1CCC2(CC1)CCN(C(=O)c1ccncc1)CC2 | 11% | x | x | x | -17% | x
COc1ccccc1NC(=O)C1=C(C)Nc2nc(SCc3cc(C)ccc3C)nn2C1c1ccccc1 (centres undefined) | 12µM* | 0% | -33% | 32% | -79% | i
CCCCc1ccc(S(=O)(=O)N2CCN(C(=O)c3ccco3)CC2)cc1 | u | -16% | 0% | 0% | 8.2µM* | i
CCCCCCN1C2=NCCCN2c2ccccc21 | 18µM* | -20% | -7% | -3% | 16µM* | i
Cc1noc(C)c1NC(=O)N(C)C[C@H]1Oc2c(NC(=O)Nc3ccc(C(F)(F)F)cc3)cccc2C(=O)N([C@H](C)CO)C[C@@H]1C | -2% | 6% | -4% | 2% | u | i
O=C(c1cccc(S(=O)(=O)N2CCCC2)c1)N1CCCC(C(F)(F)F)C1 (centres undefined) | -21% | 5% | -4% | -1% | -17% | i
O=C(NCCc1ccccn1)c1ccc(OC2CCN(CCc3ccccc3)CC2)cc1 | -14% | 11% | -14% | -7% | -4% | i
CC[C@@]1(C(=O)OC)N[C@H](CN(C)S(=O)(=O)c2ccccc2)[C@@H]2C(=O)N(Cc3ccccc3)C(=O)[C@@H]21 | 8% | -1% | -6% | -1% | -19% | i
Cc1cc(OC(F)F)ccc1NC(=S)NC1CCCC1 | -1% | 4% | 2% | 12% | 2% | i
COc1ccc(-c2noc3c2-c2nc(C4CCCCC4)sc2CC3)cc1 | u | 12% | -1% | 1% | -22% | i
CNC(=O)C[C@@H]1C(=O)N(c2ccc(OC)cc2)CC1(C)C | 0% | 4% | 0% | -5% | -8% | i
